PubChem BioAssay
Active and inactive are the calls of the source. Unless noted, how the calls were made is not given here.

Key:
[1] = tested on: Wnt5a (protein binding on small-molecule microarray); test: Wnt5a binders on small-molecule microarray, primary screen, biophysical, 635/667 nm fluorescence (AID 1142); conditions: 635 nm fluorescence, higher = more signal;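 further: fluorescence read at 667 nm with signal to noise per printed feature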
[2] = cell viability in Huh7 cells, primary screen, cytotoxicity control for HCV replication inhibitor project, CellTiter-Glo luminescence, basal, 48 h (AID 1143); conditions: Huh7 HCV replicon, higher = more signal, called active from +8 up or from −8 down;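 further: Huh7 hepatoma cells carrying a hepatitis C replication reporter with no stimulus; test concentration not given here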
[3] = P. aeruginosa biofilm formation inhibitors, primary screen, PAO1 strain, BacTiter-Glo luminescence, LB-PBS (AID 1144); conditions: 12 h, higher = more signal
[4] = CREB reporter modulators without forskolin, primary screen, cell-based, PC12, CRE-LacZ reporter, unstimulated (AID 1145); conditions: no forskolin, luminescence, 4.5 h, higher = more signal, called active from +8 up or from −8 down
[5] = CREB reporter modulators under forskolin, primary screen, cell-based, PC12, CRE-LacZ reporter, forskolin-stimulated (AID 1146); conditions: luminescence, 4.5 h, higher = more signal, called active from +8 up or from −8 down;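 further: PC12 cells with 6xCRE LacZ reporter stimulated by forskolin 10 µM; beta-galactosidase reporter signal reflecting CREB driven transcription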
[6] = biological target: Streptavidin (Streptomyces avidinii) (UniProt P22629); test: streptavidin binders on small-molecule microarray, primary screen, artefact control for SMM compound annotation, biophysical, 635/667 nm fluorescence (AID 1147); conditions: streptavidin binding, higher = more signal;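 further: signal reflects streptavidin binding to arrayed compounds as a control protein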
Streptavidin (Streptomyces avidinii), sequence (P22629 whole entry, looked up): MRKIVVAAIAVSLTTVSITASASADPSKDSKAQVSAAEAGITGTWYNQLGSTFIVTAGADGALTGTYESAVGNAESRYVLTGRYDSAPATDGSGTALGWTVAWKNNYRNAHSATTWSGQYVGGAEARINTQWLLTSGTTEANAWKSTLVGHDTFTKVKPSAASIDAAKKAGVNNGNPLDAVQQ

[7] = small-molecule binders of probe aInhba, primary screen, biochemical, small-molecule microarray, 635/667 nm fluorescence (AID 1148); conditions: higher = more signal;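 further: score merges 667nm spot fluorescence with signal-to-noise for antibody binding to printed compounds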
Torsin-1A (Homo sapiens) [8] = biological target: Torsin-1A (Homo sapiens) (UniProt O14656); test: torsin A binders from cell lysate, primary screen, small-molecule microarray, wild-type, 635/667 nm (AID 1149); conditions: COS7 hTOR1A-WT lysate, 635 nm fluorescence, higher = more signal
Torsin-1A (Homo sapiens), sequence (O14656 whole entry, looked up): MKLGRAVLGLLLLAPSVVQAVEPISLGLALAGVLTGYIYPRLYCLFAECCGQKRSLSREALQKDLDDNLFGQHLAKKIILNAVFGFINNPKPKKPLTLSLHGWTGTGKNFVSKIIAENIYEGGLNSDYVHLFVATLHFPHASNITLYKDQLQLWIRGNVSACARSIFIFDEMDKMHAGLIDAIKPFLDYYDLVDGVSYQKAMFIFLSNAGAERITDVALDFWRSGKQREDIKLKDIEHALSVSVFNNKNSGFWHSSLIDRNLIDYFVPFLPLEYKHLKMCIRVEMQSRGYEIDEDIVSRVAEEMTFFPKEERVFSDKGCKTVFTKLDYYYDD

Torsin-1A (Homo sapiens) [9] = biological target: Torsin-1A (Homo sapiens) (UniProt O14656); test: small-molecule binders of mutant TOR1A in lysate, primary screen, cell lysate, small-molecule microarray, COS7 lysate, 635/667 nm fluorescence (AID 1150); conditions: COS7 hTOR1A mutant lysate, 635 nm fluorescence, higher = more signal;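 further: score pools 667 nm emission and signal to noise measuring lysate protein binding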
[10] = tested on: Sonic hedgehog protein (Shh); test: small-molecule binders of Shh protein, primary screen, biochemical, small-molecule microarray, 635/667 nm fluorescence (AID 1151); conditions: small-molecule microarray binding, 635 nm fluorescence; higher = more signal;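 further: Shh protein binding to compounds spotted on small-molecule microarray slides; score combines spot fluorescence intensity with signal-to-noise across triplicate slides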
[11] = E. coli DRC41 culture turbidity changes, primary screen, E. coli filamentation inducer project, strain DRC41, OD650, 48 h (AID 1152);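 further: E. coli MC1000 strain DRC41 lacking acrAB efflux pump and sulA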; conditions: E. coli DRC41 (acrAB sulA), higher = more signal, called active from +8 up or from −8 down
[12] = small-molecule binders of probe aLefty1, primary screen, biochemical, small-molecule microarray, 635/667 nm fluorescence (AID 1153); conditions: higher = more signal;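 further: score merges spot fluorescence with signal-to-noise ratio from the scanned slide images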
[13] = PSAC antagonists in infected red cells, primary screen, cell-based, P. falciparum Indochina, OD700, 1 h (AID 1154); conditions: P. falciparum Indochina infected RBC osmotic lysis, higher = more signal, called active from +8 up or from −8 down
[14] = PSAC antagonists in infected red cells, primary screen, cell-based, P. falciparum Indochina, OD700, 2 h (AID 1155);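 further: lysis reports solute entry through the parasite surface anion channel PSAC; channel blockers reduce lysis of infected cells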; conditions: P. falciparum Indochina infected erythrocytes, osmotic lysis OD700; higher = more signal, called active from +8 up or from −8 down
[15] = osmotic lysis modulators in infected erythrocytes, primary screen, PSAC antagonist project, cell-based, P. falciparum Indochina, OD700, 3 h (AID 1156); conditions: higher = more signal, called active from +8 up or from −8 down
[16] = PSAC antagonists in infected red cells, primary screen, cell-based, P. falciparum Indochina, OD700, 18 h (AID 1157); conditions: P. falciparum Indochina infected erythrocytes, osmotic lysis OD700, 18 h; higher = more signal, called active from +8 up or from −8 down
[17] = modulators of S6 phosphorylation in cells, primary screen, cell-based, A549, cytoblot, luminescence, serum-stimulated (AID 1158); conditions: A549 phospho-S6 cytoblot, 5 h, higher = more signal;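 further: serum-stimulated A549 lung adenocarcinoma cells; signal is phosphorylated S6 detected by cytoblot immunostaining with HRP secondary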
[18] = biological target: NADPH oxidase 2 (Homo sapiens) (UniProt P04839); test: NOX2-dependent H2O2 signal modulators, primary screen, NOX inhibitor project, cell-based, HEK293-NOX2, PMA-stimulated, Amplex Red fluorescence (AID 1159); conditions: 45 min, higher = more signal, called active from +8 up or from −8 down; further: test concentration not given here
NADPH oxidase 2 (Homo sapiens), sequence (P04839 whole entry, looked up): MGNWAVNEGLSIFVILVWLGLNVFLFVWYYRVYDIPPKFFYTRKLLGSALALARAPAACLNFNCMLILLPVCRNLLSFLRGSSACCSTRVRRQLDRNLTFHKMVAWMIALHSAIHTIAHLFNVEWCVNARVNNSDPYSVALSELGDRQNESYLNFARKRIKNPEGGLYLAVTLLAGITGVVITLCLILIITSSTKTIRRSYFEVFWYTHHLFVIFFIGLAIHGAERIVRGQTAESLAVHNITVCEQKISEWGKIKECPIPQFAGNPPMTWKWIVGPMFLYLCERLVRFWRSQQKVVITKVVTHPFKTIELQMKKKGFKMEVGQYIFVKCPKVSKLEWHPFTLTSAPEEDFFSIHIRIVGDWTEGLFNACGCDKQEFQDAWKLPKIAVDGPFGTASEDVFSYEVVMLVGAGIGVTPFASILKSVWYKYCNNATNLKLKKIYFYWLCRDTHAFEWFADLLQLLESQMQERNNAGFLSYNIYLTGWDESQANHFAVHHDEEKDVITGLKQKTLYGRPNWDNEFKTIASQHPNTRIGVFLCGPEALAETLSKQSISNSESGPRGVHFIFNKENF

[19] = biological target: NADPH oxidase 4 (Homo sapiens) (UniProt Q9NPH5); test: NOX4-dependent H2O2 signal modulators, primary screen, NOX inhibitor project, cell-based, HEK293-NOX4, tetracycline-induced, Amplex Red fluorescence (AID 1160); conditions: 45 min, higher = more signal, called active from +8 up or from −8 down
NADPH oxidase 4 (Homo sapiens), sequence (Q9NPH5 whole entry, looked up): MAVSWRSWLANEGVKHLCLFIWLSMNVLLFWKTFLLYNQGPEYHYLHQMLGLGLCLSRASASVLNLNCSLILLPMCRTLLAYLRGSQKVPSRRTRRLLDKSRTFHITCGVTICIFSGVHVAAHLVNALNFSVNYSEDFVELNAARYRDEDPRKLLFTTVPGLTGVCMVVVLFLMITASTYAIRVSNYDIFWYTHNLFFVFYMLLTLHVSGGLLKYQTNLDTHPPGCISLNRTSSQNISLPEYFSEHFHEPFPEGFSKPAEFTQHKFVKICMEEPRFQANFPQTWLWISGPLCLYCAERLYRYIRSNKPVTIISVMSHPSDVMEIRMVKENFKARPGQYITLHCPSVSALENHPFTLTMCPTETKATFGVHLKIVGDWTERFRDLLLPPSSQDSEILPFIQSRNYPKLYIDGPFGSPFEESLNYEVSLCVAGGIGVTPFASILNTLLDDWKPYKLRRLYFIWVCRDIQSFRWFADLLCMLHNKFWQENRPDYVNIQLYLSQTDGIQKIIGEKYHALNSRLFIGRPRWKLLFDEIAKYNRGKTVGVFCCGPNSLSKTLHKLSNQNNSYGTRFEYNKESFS

[20] = biological target: NADPH oxidase 5 (Homo sapiens) (UniProt Q96PH1); test: NOX5-dependent H2O2 signal modulators, primary screen, NOX inhibitor project, cell-based, HEK293-NOX5, Amplex Red fluorescence (AID 1161); conditions: HEK293-NOX5, ionomycin, 45 min, higher = more signal
NADPH oxidase 5 (Homo sapiens), sequence (Q96PH1 whole entry, looked up): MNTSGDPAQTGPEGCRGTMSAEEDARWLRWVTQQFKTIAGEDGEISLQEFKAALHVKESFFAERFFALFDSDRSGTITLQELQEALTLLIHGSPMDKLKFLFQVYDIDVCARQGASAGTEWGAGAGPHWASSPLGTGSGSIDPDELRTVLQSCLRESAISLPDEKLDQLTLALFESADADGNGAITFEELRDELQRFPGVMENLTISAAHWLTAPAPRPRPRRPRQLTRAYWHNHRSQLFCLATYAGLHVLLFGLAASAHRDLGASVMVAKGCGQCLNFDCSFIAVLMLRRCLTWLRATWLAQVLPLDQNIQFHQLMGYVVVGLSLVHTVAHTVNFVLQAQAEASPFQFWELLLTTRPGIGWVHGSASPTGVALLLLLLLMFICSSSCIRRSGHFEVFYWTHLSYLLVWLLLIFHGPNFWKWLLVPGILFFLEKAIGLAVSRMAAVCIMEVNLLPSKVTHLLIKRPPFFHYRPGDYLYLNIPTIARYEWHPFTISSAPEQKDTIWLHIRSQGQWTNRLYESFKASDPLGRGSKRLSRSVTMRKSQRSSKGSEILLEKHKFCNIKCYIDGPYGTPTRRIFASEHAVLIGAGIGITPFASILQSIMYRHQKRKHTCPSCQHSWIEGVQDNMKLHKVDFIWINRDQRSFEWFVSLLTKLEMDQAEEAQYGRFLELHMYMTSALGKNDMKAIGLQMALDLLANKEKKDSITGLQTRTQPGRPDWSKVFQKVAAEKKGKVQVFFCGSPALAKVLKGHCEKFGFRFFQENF

SMILES | composite z-score [1] | z-score [2] | z-score [3] | z-score [4] | z-score [5] | composite z-score [6] | composite z-score [7] | composite z-score (Torsin-1A (Homo sapiens) [8]) | composite z-score (Torsin-1A (Homo sapiens) [9]) | composite z-score [10] | z-score [11] | composite z-score [12] | z-score [13] | z-score [14] | z-score [15] | z-score [16] | z-score [17] | z-score [18] | z-score [19] | z-score [20]
CON=C[C@@H](OC)[C@H](C)C=CCC(=O)OC | -0.115 | -0.569 (inactive) | 0.157 (inactive) | 0.257 (inactive) | 0.034 (inactive) | -0.0172 | -0.0762 | 0.752 | -0.0215 | 0.183 | -2.24 (inactive) | -0.316 | 0.0283 (inactive) | 0.325 (inactive) | -0.779 (inactive) | 0.22 (inactive) | 0.279 | 0.592 (inactive) | 0.358 (inactive) | -0.945
OC[C@H]1O[C@H](C#Cc2ccccc2)C=C[C@@H]1O | 0.0146 | -0.574 (inactive) | -0.385 (inactive) | -1.07 (inactive) | 0.186 (inactive) | 0.431 | 0.0227 | -0.339 | 0.141 | 0.363 | 0.402 (inactive) | -0.425 | 1.74 (inactive) | 0.803 (inactive) | 0.802 (inactive) | 0.784 (inactive) | -0.0359 | -0.178 (inactive) | 0.662 (inactive) | 1.33
CON=C(C)CCN1CCc2nc(-c3ccccc3)c(-c3ccccc3)cc2C1 | -0.0635 | -4.2 (inactive) | -0.925 (inactive) | 2.22 (inactive) | -0.55 (inactive) | 1.33 | -0.05 | 0.254 | 0.007 | 0.872 | -0.944 (inactive) | -0.0303 | 3.74 (inactive) | 1.17 (inactive) | 1.69 (inactive) | 0.808 (inactive) | -0.0181 | -6.35 (inactive) | -2.6 (inactive) | -6.68
CC(=O)OC[C@H]1O[C@H](C#CCC2CCCCC2)C=C[C@@H]1OC(C)=O | 0.293 | -2.43 (inactive) | 0.135 (inactive) | 0.105 (inactive) | 0.483 (inactive) | 0.176 | -0.0589 | 0.419 | 0.96 | 1.17 | 0.457 (inactive) | -0.19 | 2.09 (inactive) | 0.138 (inactive) | 0.0473 (inactive) | 0.125 (inactive) | -0.274 | 0.217 (inactive) | 0.556 (inactive) | 1.74
CC(C)CON=C1C[C@@H](O)[C@@H](O)[C@@H]2[C@@H]3C(=O)N(C(C)(C)C)C(=O)[C@@H]3CC[C@@H]12 | 0.167 | -2.95 (inactive) | -0.811 (inactive) | 1.7 (inactive) | 0.549 (inactive) | 0.0099 | -0.261 | 3.07 | 3.23 | 1.28 | -1.53 (inactive) | -0.268 | 0.778 (inactive) | -0.692 (inactive) | 0.695 (inactive) | -2.29 (inactive) | 1.13 | 0.571 (inactive) | -0.75 (inactive) | -2.22
C[C@@H](c1ccccc1)N1C(=O)[C@H]2[C@H]3[C@H](O)[C@H](O)CC(=NOCc4ccccc4)[C@@H]3CC[C@H]2C1=O | 0.0765 | 0.039 (inactive) | 1.01 (inactive) | 0.242 (inactive) | -0.166 (inactive) | 0.665 | -0.0762 | -0.407 | -0.325 | -0.742 | -1.42 (inactive) | 0.426 | 2.92 (inactive) | 0.117 (inactive) | 0.826 (inactive) | 0.479 (inactive) | -0.547 | -0.666 (inactive) | 0.115 (inactive) | 0.12
CCOC(=O)CCN1C(=O)[C@H]2[C@H]3[C@H](O)[C@H](O)CC(=NNC(=O)OCc4ccc(OC)cc4)[C@H]3CC[C@H]2C1=O | -0.169 | -0.401 (inactive) | 0.136 (inactive) | 0.523 (inactive) | -0.139 (inactive) | -0.0807 | -0.257 | 0.306 | 0.111 | 0.236 | -0.448 (inactive) | -0.0109 | 0.519 (inactive) | -0.0212 (inactive) | 0.0927 (inactive) | 0.0103 (inactive) | -0.528 | 1.67 (inactive) | 0.619 (inactive) | 0.937
CC(C)=CCCC(C)=CCON=C1C[C@@H](O)[C@@H](O)[C@@H]2[C@@H]3C(=O)N([C@@H](C)c4ccccc4)C(=O)[C@@H]3CC[C@@H]12 | 0.143 | -1.19 (inactive) | 0.491 (inactive) | -0.834 (inactive) | -0.541 (inactive) | 0.242 | -0.121 | 0.337 | 1.09 | 0.672 | -0.0368 (inactive) | 0.0794 | 0.336 (inactive) | -0.168 (inactive) | -0.291 (inactive) | 0.183 (inactive) | -0.814 | 0.311 (inactive) | -0.0815 (inactive) | -0.919
CCOC(=O)[C@H](CC(C)C)NC(=O)CCC1CC(OC(=O)NCCc2ccc(F)cc2)CC2(CCCC(COC(=O)NCCOC)O2)O1 (stereo not given in full) | 0.441 | -0.127 (inactive) | 0.045 (inactive) | 0.198 (inactive) | 0.0489 (inactive) | 0.581 | -0.215 | 0.441 | 0.259 | 1.53 | -1.39 (inactive) | -0.198 | 3.18 (inactive) | 0.621 (inactive) | 0.0768 (inactive) | -0.0213 (inactive) | -0.474 | -0.25 (inactive) | 0.998 (inactive) | 1.19
